# Paper PMC7862700, “An all-to-all approach to the identification of sequence-specific readers for epigenetic DNA modifications on cytosine”
# Assays:
# Assay in all cases: DAPPL (digital affinity profiling via proximity ligation, sequencing); 10 mM Tris-HCl pH 7.5, 50 mM NaCl, 1 mM DTT, 4% glycerol, room temperature, 30 min; GST-TFs on glutathione beads, 16-mer random dsDNA library, 0.1% formaldehyde crosslink after washing; high values mean tight binding
# FLI1 = molecular target: T1, FLI1 (Homo sapiens, UniProt Q01543 1-452); details: protein: recombinant; tags: N-terminal GST; dsDNA, one strand shown
# T1 sequence: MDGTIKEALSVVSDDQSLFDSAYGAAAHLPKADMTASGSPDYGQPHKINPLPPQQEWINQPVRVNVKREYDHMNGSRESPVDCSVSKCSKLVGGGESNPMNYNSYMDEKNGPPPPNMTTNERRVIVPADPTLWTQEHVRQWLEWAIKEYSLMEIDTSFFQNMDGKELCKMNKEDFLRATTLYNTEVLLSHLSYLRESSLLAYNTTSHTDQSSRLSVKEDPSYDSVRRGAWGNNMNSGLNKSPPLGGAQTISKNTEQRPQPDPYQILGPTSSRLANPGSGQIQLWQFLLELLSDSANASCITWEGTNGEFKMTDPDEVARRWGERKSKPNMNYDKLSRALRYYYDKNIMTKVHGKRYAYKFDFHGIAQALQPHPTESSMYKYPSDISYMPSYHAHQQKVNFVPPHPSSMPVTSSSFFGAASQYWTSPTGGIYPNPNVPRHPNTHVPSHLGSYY
# Method in brief: (§1)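 GST fusions of human transcription factors were expressed in yeast and captured with glutathione beads. Once given DNA barcodes and pooled alongside a tag-only sample, they were incubated for 30 min at room temperature with 200 nmole of a random double-stranded 16-mer DNA library in Tris/NaCl/DTT/glycerol buffer, then washed, crosslinked (0.1% formaldehyde), proximity-ligated, PCR-amplified and sequenced on an Illumina NextSeq500. The binding signal of each hexamer is its read frequency for a factor divided by its frequency for the tag-only sample.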
# ELK1 = molecular target: T2, ELK1 (Homo sapiens, UniProt P19419 1-428); details: protein: recombinant; tags: N-terminal GST; dsDNA, one strand shown
# T2 sequence: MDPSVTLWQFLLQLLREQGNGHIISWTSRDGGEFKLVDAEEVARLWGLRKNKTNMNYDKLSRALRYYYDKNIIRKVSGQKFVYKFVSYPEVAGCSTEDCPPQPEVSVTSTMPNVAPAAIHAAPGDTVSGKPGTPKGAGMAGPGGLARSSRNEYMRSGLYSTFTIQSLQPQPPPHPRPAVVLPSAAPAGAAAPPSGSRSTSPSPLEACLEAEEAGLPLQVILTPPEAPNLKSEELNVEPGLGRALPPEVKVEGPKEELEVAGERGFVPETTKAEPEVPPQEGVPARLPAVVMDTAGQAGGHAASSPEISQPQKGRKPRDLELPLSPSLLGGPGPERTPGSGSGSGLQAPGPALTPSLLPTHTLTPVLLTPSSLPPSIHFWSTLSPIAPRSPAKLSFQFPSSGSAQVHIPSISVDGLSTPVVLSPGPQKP
# Method in brief: as §1
# GABPA = molecular target: T3, GABPA (Homo sapiens, UniProt Q06546 1-454); details: protein: recombinant; tags: N-terminal GST; dsDNA, one strand shown
# T3 sequence: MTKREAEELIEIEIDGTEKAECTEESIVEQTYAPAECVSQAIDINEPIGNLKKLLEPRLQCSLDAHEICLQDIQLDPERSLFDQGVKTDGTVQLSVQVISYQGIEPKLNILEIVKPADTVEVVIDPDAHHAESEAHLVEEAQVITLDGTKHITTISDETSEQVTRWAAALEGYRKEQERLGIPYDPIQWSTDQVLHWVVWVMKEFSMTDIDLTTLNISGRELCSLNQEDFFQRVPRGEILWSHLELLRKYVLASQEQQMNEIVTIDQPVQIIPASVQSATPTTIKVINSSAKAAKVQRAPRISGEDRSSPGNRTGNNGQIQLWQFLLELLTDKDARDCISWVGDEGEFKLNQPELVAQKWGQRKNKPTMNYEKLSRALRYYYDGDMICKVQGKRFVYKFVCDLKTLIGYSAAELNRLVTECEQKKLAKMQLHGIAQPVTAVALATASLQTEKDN
# Method in brief: as §1
# ERG = molecular target: T4, ERG (Homo sapiens, UniProt P11308 1-479); details: protein: recombinant; tags: N-terminal GST; dsDNA, one strand shown
# T4 sequence: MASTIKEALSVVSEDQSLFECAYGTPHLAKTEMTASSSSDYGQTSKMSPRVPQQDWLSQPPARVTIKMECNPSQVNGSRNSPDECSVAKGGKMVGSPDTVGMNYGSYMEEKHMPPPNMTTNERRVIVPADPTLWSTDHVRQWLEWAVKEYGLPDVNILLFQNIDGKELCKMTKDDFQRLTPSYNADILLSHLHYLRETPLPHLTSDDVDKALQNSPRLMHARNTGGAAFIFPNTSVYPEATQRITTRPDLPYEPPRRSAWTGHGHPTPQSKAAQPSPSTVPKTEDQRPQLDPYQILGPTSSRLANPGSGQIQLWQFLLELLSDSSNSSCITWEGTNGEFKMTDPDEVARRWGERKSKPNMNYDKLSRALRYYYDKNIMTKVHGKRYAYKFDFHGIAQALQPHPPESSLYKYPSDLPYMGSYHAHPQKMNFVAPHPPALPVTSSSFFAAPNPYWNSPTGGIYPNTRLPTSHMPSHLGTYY
# Method in brief: as §1
# ELF1 = ELF1 (Homo sapiens, UniProt P32519 1-619); details: protein: recombinant; tags: N-terminal GST; dsDNA, one strand shown
# Method in brief: as §1
# EHF = molecular target: T5, EHF (Homo sapiens, UniProt Q9NZC4 1-300); details: protein: recombinant; tags: N-terminal GST; dsDNA, one strand shown
# T5 sequence: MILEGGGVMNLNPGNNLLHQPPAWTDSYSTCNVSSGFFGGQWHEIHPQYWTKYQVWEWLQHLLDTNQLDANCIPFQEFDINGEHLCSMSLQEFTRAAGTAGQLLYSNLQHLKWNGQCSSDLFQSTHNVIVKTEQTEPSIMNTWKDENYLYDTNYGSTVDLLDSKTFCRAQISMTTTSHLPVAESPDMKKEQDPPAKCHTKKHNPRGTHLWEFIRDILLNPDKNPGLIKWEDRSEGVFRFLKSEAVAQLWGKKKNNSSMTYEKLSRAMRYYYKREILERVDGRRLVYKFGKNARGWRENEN
# Method in brief: as §1
# SPI1 = SPI1 (Homo sapiens, UniProt P17947 1-270); details: protein: recombinant; tags: N-terminal GST; dsDNA, one strand shown
# Method in brief: as §1
# SPIB = SPIB (Homo sapiens, UniProt Q01892 1-262); details: protein: recombinant; tags: N-terminal GST; dsDNA, one strand shown
# Method in brief: as §1
# ELK3 = molecular target: T6, ELK3 (Homo sapiens, UniProt P41970 1-407); details: protein: recombinant; tags: N-terminal GST; dsDNA, one strand shown
# T6 sequence: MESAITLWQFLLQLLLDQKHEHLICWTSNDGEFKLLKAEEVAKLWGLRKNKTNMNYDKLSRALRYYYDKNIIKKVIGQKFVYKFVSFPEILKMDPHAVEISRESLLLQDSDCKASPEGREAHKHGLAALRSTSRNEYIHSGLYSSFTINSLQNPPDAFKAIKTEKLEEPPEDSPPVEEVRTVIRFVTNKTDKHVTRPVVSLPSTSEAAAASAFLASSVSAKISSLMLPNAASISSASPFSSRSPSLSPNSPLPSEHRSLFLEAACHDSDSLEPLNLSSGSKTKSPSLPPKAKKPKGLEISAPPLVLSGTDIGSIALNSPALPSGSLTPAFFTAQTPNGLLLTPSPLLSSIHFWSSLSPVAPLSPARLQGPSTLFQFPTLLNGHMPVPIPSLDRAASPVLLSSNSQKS
# Method in brief: as §1
# FEV = molecular target: T7, FEV (Homo sapiens, UniProt Q99581 1-238); details: protein: recombinant; tags: N-terminal GST; dsDNA, one strand shown
# T7 sequence: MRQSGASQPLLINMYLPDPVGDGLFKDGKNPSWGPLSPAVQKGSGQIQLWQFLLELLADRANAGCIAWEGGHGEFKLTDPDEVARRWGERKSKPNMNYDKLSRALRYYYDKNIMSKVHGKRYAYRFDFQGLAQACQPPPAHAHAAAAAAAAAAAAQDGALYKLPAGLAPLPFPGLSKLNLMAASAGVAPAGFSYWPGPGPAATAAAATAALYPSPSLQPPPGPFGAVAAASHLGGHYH
# Method in brief: as §1
# ETV5 = ETV5 (Homo sapiens, UniProt P41161 1-510); details: protein: recombinant; tags: N-terminal GST; dsDNA, one strand shown
# Method in brief: as §1
# HSF1 = HSF1 (Homo sapiens, UniProt Q00613 1-529); details: protein: recombinant; tags: N-terminal GST; chain copies: 3; dsDNA, one strand shown
# Method in brief: as §1
# SPIC = molecular target: T8, SPIC (Homo sapiens, UniProt Q8N5J4 1-248); details: protein: recombinant; tags: N-terminal GST; dsDNA, one strand shown
# T8 sequence: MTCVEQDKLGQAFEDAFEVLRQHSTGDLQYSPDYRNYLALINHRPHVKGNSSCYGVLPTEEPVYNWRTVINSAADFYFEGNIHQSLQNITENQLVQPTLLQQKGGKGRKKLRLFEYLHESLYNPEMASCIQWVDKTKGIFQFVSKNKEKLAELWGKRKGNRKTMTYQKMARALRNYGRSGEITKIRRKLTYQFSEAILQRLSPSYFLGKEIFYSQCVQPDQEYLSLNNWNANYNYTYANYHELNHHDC
# Method in brief: as §1
# ELF4 = ELF4 (Homo sapiens, UniProt Q99607 1-663); details: protein: recombinant; tags: N-terminal GST; dsDNA, one strand shown
# Method in brief: as §1
# ELK4 = molecular target: T9, ELK4 (Homo sapiens, UniProt P28324-2 1-405); details: protein: recombinant; tags: N-terminal GST; dsDNA, one strand shown
# T9 sequence: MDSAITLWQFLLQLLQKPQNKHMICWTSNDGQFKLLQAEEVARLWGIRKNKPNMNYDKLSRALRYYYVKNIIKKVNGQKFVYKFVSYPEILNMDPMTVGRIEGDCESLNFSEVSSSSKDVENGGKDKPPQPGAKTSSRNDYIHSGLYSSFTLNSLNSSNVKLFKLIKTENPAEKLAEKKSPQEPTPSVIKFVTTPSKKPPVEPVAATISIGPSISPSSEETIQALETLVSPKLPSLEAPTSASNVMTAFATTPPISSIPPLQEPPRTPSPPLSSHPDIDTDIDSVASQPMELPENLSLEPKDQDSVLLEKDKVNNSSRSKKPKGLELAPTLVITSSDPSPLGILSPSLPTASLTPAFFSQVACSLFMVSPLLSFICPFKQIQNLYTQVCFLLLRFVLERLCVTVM
# Method in brief: as §1
# ETV2 = molecular target: T10, ETV2 (Homo sapiens, UniProt O00321 1-342); details: protein: recombinant; tags: N-terminal GST; dsDNA, one strand shown
# T10 sequence: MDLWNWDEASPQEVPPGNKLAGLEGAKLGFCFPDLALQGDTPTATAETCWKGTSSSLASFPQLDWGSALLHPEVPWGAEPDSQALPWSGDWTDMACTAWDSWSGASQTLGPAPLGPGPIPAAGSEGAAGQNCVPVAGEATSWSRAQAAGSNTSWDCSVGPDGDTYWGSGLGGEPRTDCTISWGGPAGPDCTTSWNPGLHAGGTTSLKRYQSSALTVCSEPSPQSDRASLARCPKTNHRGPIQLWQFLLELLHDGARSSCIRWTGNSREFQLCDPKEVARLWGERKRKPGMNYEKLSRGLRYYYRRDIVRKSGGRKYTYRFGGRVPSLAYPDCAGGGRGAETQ
# Method in brief: as §1
# ELF3 = molecular target: T11, ELF3 (Homo sapiens, UniProt P78545 1-371); details: protein: recombinant; tags: N-terminal GST; dsDNA, one strand shown
# T11 sequence: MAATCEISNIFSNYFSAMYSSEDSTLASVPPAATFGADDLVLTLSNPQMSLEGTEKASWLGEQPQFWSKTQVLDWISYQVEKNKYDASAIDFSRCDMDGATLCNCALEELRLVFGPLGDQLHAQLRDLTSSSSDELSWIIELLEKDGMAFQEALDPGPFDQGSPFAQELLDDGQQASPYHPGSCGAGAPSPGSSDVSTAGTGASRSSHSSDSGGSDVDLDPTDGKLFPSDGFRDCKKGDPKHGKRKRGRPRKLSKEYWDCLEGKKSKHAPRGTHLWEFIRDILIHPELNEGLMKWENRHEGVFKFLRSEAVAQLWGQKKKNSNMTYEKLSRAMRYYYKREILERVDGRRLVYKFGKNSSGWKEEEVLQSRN
# Method in brief: as §1
# CRX = CRX (Homo sapiens, UniProt O43186 1-299); details: protein: recombinant; tags: N-terminal GST; dsDNA, one strand shown
# Method in brief: as §1
# ETV1 = ETV1 (Homo sapiens, UniProt P50549 1-477); details: protein: recombinant; tags: N-terminal GST; dsDNA, one strand shown
# Method in brief: as §1
# Sequence of ETV5 (P41161 whole entry): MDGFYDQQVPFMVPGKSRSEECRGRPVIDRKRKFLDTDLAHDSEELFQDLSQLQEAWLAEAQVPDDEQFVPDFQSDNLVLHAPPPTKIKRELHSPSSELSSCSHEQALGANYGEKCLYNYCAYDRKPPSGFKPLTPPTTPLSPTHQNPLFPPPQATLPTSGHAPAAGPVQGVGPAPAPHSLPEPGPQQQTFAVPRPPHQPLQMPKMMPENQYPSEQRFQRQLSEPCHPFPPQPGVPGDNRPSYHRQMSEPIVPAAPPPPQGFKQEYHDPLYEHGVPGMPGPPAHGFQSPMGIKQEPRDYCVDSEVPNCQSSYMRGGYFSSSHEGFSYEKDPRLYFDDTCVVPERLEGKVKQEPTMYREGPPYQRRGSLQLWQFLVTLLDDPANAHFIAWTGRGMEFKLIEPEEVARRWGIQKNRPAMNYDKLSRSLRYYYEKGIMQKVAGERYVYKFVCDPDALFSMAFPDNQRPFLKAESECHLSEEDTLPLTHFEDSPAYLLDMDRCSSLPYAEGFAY
# Sequence of HSF1 (Q00613 whole entry): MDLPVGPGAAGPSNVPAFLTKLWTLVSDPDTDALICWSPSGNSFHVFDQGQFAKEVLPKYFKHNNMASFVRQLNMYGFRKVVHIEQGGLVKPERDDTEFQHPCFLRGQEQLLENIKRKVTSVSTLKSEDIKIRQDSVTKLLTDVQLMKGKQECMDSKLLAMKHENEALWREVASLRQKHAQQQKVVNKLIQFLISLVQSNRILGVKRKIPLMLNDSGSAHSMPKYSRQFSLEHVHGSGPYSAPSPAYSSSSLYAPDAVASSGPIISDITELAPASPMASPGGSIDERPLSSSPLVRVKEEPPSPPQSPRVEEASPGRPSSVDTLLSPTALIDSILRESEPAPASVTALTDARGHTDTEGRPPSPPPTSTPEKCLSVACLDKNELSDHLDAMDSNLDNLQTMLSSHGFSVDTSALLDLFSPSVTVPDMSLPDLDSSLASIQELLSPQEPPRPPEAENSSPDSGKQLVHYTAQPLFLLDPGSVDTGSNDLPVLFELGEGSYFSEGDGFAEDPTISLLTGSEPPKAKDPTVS
# Sequence of CRX (O43186 whole entry): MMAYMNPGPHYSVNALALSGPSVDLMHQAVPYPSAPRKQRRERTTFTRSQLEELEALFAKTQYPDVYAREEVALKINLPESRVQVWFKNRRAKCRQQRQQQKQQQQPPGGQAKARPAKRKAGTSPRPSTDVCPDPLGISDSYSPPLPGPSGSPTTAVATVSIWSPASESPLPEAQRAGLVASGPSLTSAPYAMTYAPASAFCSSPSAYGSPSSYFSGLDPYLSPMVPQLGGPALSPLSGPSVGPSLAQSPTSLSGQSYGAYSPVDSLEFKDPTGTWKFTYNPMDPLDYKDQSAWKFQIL
# Sequence of SPIB (Q01892 whole entry): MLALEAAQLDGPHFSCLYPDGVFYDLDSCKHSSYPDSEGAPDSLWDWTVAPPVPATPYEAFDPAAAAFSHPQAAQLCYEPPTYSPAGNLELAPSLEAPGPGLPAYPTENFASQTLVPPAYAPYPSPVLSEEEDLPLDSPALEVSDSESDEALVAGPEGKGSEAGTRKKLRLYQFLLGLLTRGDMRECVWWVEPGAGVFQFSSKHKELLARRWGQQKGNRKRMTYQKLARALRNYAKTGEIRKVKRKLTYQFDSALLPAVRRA
# Sequence of ETV1 (P50549 whole entry): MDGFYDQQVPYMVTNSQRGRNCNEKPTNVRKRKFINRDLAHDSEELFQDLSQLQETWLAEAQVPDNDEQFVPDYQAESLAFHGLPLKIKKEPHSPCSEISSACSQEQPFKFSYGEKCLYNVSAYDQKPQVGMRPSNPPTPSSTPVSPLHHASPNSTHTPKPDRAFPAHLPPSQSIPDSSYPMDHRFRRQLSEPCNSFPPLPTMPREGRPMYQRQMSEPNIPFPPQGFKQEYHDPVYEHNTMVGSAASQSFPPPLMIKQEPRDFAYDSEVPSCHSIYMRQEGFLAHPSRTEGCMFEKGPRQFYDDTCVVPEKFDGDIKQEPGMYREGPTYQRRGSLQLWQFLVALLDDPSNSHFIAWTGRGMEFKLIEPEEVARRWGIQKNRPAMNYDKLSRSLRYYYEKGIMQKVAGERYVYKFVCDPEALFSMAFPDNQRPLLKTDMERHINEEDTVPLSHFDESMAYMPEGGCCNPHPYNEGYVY
# Sequence of ELF4 (Q99607 whole entry): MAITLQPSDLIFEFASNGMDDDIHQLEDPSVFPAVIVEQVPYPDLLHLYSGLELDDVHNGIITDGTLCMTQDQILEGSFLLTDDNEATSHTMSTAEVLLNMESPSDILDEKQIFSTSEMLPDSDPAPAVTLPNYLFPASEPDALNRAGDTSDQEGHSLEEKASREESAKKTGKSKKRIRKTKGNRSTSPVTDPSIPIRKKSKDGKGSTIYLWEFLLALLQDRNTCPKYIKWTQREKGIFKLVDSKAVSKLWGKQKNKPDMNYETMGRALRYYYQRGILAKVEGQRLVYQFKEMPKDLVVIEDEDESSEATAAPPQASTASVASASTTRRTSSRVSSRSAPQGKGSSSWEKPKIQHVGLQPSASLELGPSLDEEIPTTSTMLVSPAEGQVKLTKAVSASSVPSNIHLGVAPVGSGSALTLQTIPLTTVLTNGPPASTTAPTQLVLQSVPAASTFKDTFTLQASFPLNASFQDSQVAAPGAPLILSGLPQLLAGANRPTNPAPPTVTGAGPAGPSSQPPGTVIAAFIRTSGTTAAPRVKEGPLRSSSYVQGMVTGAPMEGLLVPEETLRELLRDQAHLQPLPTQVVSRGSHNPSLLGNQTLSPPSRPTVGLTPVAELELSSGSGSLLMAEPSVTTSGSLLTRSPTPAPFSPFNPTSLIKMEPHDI
# Sequence of ELF1 (P32519 whole entry): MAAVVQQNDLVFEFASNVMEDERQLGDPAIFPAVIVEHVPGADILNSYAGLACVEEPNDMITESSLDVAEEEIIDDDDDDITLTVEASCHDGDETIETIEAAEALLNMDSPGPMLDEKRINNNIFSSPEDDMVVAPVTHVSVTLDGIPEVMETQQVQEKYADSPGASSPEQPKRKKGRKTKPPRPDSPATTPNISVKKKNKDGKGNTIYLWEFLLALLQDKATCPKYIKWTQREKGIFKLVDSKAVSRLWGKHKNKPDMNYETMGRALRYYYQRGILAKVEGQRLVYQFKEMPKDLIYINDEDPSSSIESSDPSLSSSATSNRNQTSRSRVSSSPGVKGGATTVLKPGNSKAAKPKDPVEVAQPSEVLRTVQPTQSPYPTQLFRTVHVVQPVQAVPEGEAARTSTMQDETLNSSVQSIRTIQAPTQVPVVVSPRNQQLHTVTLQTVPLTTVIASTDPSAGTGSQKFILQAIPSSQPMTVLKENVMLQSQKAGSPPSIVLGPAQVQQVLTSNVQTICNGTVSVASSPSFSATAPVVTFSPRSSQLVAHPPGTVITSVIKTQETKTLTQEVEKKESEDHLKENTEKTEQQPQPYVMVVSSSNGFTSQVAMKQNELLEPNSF
sequence,measurement,setting,value
TATGCT,binding signal,FLI1,"1.28 fold enrichment (6-mer frequency, TF over GST control)"
same,binding signal,ELK1,"1.28 fold enrichment (6-mer frequency, TF over GST control)"
same,binding signal,GABPA,"1.32 fold enrichment (6-mer frequency, TF over GST control)"
same,binding signal,ERG,"1.26 fold enrichment (6-mer frequency, TF over GST control)"
same,binding signal,ELF1,"1.29 fold enrichment (6-mer frequency, TF over GST control)"
same,binding signal,EHF,"1.33 fold enrichment (6-mer frequency, TF over GST control)"
same,binding signal,SPI1,"1.41 fold enrichment (6-mer frequency, TF over GST control)"
same,binding signal,SPIB,"1.33 fold enrichment (6-mer frequency, TF over GST control)"
same,binding signal,ELK3,"1.22 fold enrichment (6-mer frequency, TF over GST control)"
same,binding signal,FEV,"1.24 fold enrichment (6-mer frequency, TF over GST control)"
same,binding signal,ETV5,"1.39 fold enrichment (6-mer frequency, TF over GST control)"
same,binding signal,HSF1,"1.41 fold enrichment (6-mer frequency, TF over GST control)"
same,binding signal,SPIC,"1.6 fold enrichment (6-mer frequency, TF over GST control)"
same,binding signal,ELF4,"1.31 fold enrichment (6-mer frequency, TF over GST control)"
same,binding signal,ELK4,"1.4 fold enrichment (6-mer frequency, TF over GST control)"
same,binding signal,ETV2,"1.3 fold enrichment (6-mer frequency, TF over GST control)"
same,binding signal,ELF3,"1.37 fold enrichment (6-mer frequency, TF over GST control)"
same,binding signal,CRX,"1.51 fold enrichment (6-mer frequency, TF over GST control)"
same,binding signal,ETV1,"1.29 fold enrichment (6-mer frequency, TF over GST control)"
